Test results from PubChem BioAssay AID1850 (Southern Research Specialized Biocontainment Screening …, 2009).
Values joined by “and” are separate entries in the source; they are usually repeats but may differ in a detail not shown here. Identical values can stand only once. In all, about 310,000 compounds went through this assay and about 1,000 (0.32%) were called active. A selection follows. Entries with a potency or affinity are not part of this list. A number with no mark means an inactive call. The rule behind the calls is not given here.

Test: Inhibition of PhoP regulon, Salmonella typhi GFP reporter cells, confirmation, 4 h (AID 1850);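 note: 0% = induced wells with vehicle and 100% = uninduced wells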
Conditions: Salmonella Typhi PhoP-promoter GFP reporter, fluorescence, at 50 µM, hits give high values

Structure (SMILES)	inhibition
CCOc1ccc(-c2noc(CCC(=O)NC3CCCCC3)n2)cc1OC	-7.76%
Fc1cccc(Nc2nc(Cl)nc(Cl)n2)c1	-6.69%
NNc1nc(Nc2ccccc2)nc(Nc2ccccc2)n1	-2.45%
COc1cc2nc(Nc3cccc(F)c3)nc(N)c2cc1OC	-16.8%
COc1ccc(C)cc1Nc1nc(N)c2ccccc2n1	2.42%
CC(=O)c1ccc(OCC(O)CN2CCN(c3ccc(F)cc3)CC2)cc1 (stereo not drawn)	9.79%
C[C@H]1CN=C(N(C)C)N1CCCC1CCCCC1	-3.79%
CCOC(=O)N1CCN(CCC(=O)c2ccc(OC)cc2)CC1	19.1%
O=C(CCN1CCOCC1)c1ccc(Cl)cc1	5.47%
CCOC(=O)N1CCN(CCC(=O)Nc2cccc(Br)c2)CC1	-10.1% and 1.14%
CCOC(=O)N1CCN(CCC(=O)Nc2ccc(Br)cc2)CC1	-11.9%
CCOC(=O)n1cc(-c2cnc(CNC(=O)C(C)(c3ccccc3)c3ccccc3)o2)c2ccccc21	-3.78%
Cc1ccc(C(=O)NCC(=O)Nc2cccc(C(F)(F)F)c2)cc1	7%
CCCN1CCN(CCCNC(=S)Nc2ccc3nc(N4CCN(CC)CC4)cc(C)c3c2)CC1	2.52%
Cn1cc(P(=S)(N2CCOCC2)N2CCOCC2)cc1P(=S)(N1CCOCC1)N1CCOCC1	-5.57%
CN(C)S(=O)(=O)c1ccc(S(=O)(=O)N(CC(=O)Nc2ccccc2)CC2CCCO2)cc1 (stereo not drawn)	9.84%
CC1CCCN(C(=O)COC(=O)Cc2c(F)cccc2Cl)C1 (stereo not drawn)	8.14%
CN1CCC(=C2c3ccccc3CCc3sccc32)CC1	4.53%
C[N+]1(C)CCC(=C2c3ccccc3CC(=O)c3sccc32)CC1	-5.91%
Clc1ccc2c(c1)CCc1cccnc1C2=C1CCNCC1	9.72%
CN1CCC(=C2c3ccccc3CC(=O)c3sccc32)CC1	-11.1% and 6.89% and 11.9%
COc1ccccc1CNC(=O)c1ccc(N2CCOCC2)c([N+](=O)[O-])c1	3.84%
O=C(O)c1ccccc1C(=O)Nc1ccc(Oc2ccc3ccccc3c2)cc1	-5.98%
O=S(=O)(Nc1ccc(-n2cnnn2)cc1)c1ccc(F)c(F)c1F	-6.29%
Cc1cc(NCCN2CCOCC2)c2ccc3ccccc3c2n1	0.49%

Structure (SMILES)	inhibition
COc1ccc2nc(C)cc(NCCN3CCOCC3)c2c1	3.31%
CN1CCN(C2=Cc3ccccc3Sc3cc(F)c(F)cc32)CC1	56.3%
CN1CCN(c2ccc(F)cc2N)CC1	-23.4%
CN1CCN(c2nc(-c3ccc(Cl)c(Cl)c3)nc3ccccc23)CC1	-3.79%
CN1CCN(C2=Cc3ccc(Cl)cc3Sc3ccc(F)cc32)CC1	2.54%
CN1CCN(C2=Nc3cc(F)ccc3Cc3ccccc32)CC1	10.2%
CN1CCN(c2ccc(Cl)cc2N)CC1	5.42%
COc1ccc(N(CC(=O)Nc2ccc(C(C)C)cc2)S(=O)(=O)c2c(C)noc2C)cc1	-9.48%
COc1ccccc1NC(=O)CSc1nnc(Cc2ccccc2)o1	-0.38%
CCC(=O)OC1(Cc2ccc(CC)cc2)CC(C)N(C)CC1C (stereo not drawn)	-0.84%
CCOC(=O)C1(CCOC)CCN(Cc2ccncc2)CC1	-5.83%
O=C(Oc1c(CN2CCOCC2)cc(Cl)c2cccnc12)c1ccccc1	9.08%
COc1ccc(CN2CCN(C)CC2)cc1OCc1ccccc1	0.01%
Oc1c(CN2CCOCC2)cc(-c2ccccc2)cc1CN1CCOCC1	9.41%
Oc1c(CN2CCCCC2)cc(COCc2ccccc2)c2cccnc12	-6.03%
Cc1cccc(OCC(=O)Nc2nnc(-c3ccco3)s2)c1	5.97%
CCOc1ccc2nc(N3CCCC(C(=O)NCCCN4CCCCC4)C3)sc2c1 (stereo not drawn)	6.31%
CCN(CC(N)=O)S(=O)(=O)c1ccc(Br)cc1	4.08%
CCCn1c(=N)n(CC(=O)c2ccc(Cl)c(Cl)c2)c2ccccc21	-5.11%
N=c1n(CCN2CCOCC2)c2ccccc2n1CC(=O)c1ccc(Cl)c(Cl)c1	20.6%
N=c1n(CCN2CCCC2)c2ccccc2n1CC(O)c1ccc(Cl)c(Cl)c1 (stereo not drawn)	27.1%
N=c1n(CCN2CCCCC2)c2ccccc2n1CC(O)c1cccc(Br)c1 (stereo not drawn)	2.9%
CC1=NN(c2nc(C)cc(C)n2)C(=O)C1CCC(C)C (stereo not drawn)	2.35%
Cc1cc(C)nc(NC(=O)c2cccs2)c1	-2.29%
Cc1cccc(NS(=O)(=O)c2c(C)nc3scc(C)n3c2=O)c1	-24.5%

Structure (SMILES)	inhibition
COC(=O)C1CSC(C(=O)OC)N1C(=O)CN1CC(C)OC(C)C1 (stereo not drawn)	-2.04%
O=c1ccn([C@@H]2O[C@H](CO)[C@@H](O)[C@H]2O)c(=O)[nH]1	-0.0767%
O=c1[nH]c(=O)n(C2OC(CO)C(O)C2O)cc1Br (stereo not drawn)	-19.2%
Cc1cc(C)nc(CCNC(=O)c2cc(COc3c(C)cccc3C)on2)n1	-3.31%
CC(C)Oc1ccc(C(=O)NCC(=O)OCC(=O)N(C)Cc2cccs2)cc1	2.06%
CCn1c(C)cc(C)c(C#N)c1=O	7.92%
CCN(CC)CCn1c(=N)n(CC(O)COc2ccccc2)c2ccccc21 (stereo not drawn)	15.1%
CCCn1c(=N)n(CC(O)COc2cccc(C)c2)c2ccccc21 (stereo not drawn)	3.8%
Cc1ccc(OCC(O)Cn2c(=N)n(CCN3CCOCC3)c3ccccc32)cc1 (stereo not drawn)	14%
CCCCn1c(=N)n(CC(O)COc2cccc(C)c2)c2ccccc21 (stereo not drawn)	9.29%
N=c1n(CCN2CCCCC2)c2ccccc2n1CC(O)COc1ccccc1 (stereo not drawn)	28%
COc1ccc(OCC(O)Cn2c(=N)n(CCN3CCCCC3)c3ccccc32)cc1 (stereo not drawn)	20.8%
Cc1ccc(SCC(=O)OCC(=O)NCCC2=CCCCC2)cc1	9.93%
O=C(O)CNC(=O)C1COc2ccccc2O1 (stereo not drawn)	8.95%
COCCCn1c(C23CC4CC(CC(C4)C2)C3)n[nH]c1=S	-6.32%
Fc1ccc(CCNCc2ccc(Br)cc2)cc1	-3.63%
C1N2CN3CN1CN(C2)C3	-6.24%
O=C(CSc1nnnn1C1CCCC1)N1CCCc2ccccc21	11.7%
COc1ccccc1OCCC(=O)OCC(=O)c1[nH]c(C)c(C(C)=O)c1C	10.1%
O=C(NCN1CCN(c2ccccc2F)CC1)c1ccccc1	0.63%
C/C(=N\NC(=O)C1CC1)c1ccc(Cl)c(Cl)c1	5.7%
NCC(=O)c1cccc2ccc[n+]([O-])c12	-7.72%
C[n+]1cccc2c(Br)ccc([O-])c21	4.86%
O=C(CSc1n[nH]c(=O)[nH]c1=O)c1ccccc1[N+](=O)[O-]	-3.6%
CCN(Cc1cc2ccccc2[nH]c1=O)C(=O)c1cccnc1	1.33%

Structure (SMILES)	inhibition
COc1ccc(C2(CNC(=O)/C=C\c3ccco3)CCCC2)cc1OC	-2.04%
COC(=O)c1ccccc1NC(=S)NC(=O)COc1ccccc1	10.9%
Cc1ccccc1C(=O)NNC(=S)NC(=O)c1ccccc1	-2%
CC(C)(C)c1ccc(C(=O)NC(=S)NNC(=O)COc2ccccc2)cc1	-4.42%
O=C(COc1ccccc1)NNC(=S)NC(=O)c1ccccc1	12.9%
CCc1ccc(NC(=S)Nn2cnnc2)cc1	3.78%
CCn1cc(C(=O)c2ccccc2)c2ccccc21	-2.86%
COc1ccc(/C=C/C(=O)Nc2ccc(-c3nnc4n3CCCCC4)cc2)c(OC)c1	5.23%
CC(=O)OC(C(=O)NCc1ccco1)c1ccncc1 (stereo not drawn)	-8.42%
Cc1c(CCOC(=O)CC23CC4CC(CC(C4)C2)C3)sc[n+]1CC(=O)c1ccc(Br)cc1	-0.11%
Cc1c(CCOC(=O)c2ccccc2)sc[n+]1CC(=O)c1ccc(Br)cc1	-8.05%
O=C(Nc1nc(-c2cccc([N+](=O)[O-])c2)cs1)c1cccc([N+](=O)[O-])c1C(=O)O	5.24%
O=C(NC1CCCCCCC1)C1CCN(S(=O)(=O)N2CCCC2)CC1	11%
O=C(CSc1nc2ccccc2[nH]1)Nc1ccc(F)cc1	0.68%
O=C(CSc1nc2ccccc2[nH]1)Nc1ccccc1F	-4.68%
Cc1ccc(NS(=O)(=O)c2ccc3c(c2)NC(=O)CCS3)c(Br)c1	1.1%
NC(=O)/C=C/C(=O)Nc1ccc(Cl)cc1	5%
CC(/C=C/c1ccccc1)=N/NC(=O)c1cnccn1	1.54%
COc1ccc(/C=C/C(=O)NC(=S)NNC(=O)c2cccnc2)cc1	-4.83%
O=C(/C=C/c1ccc(F)cc1)NC(=S)NC1CCCCC1	2.79%
COc1ccc(/C=C/C(=O)NC(=S)NNC(=O)c2cc(OC)c(OC)c(OC)c2)cc1	4.25%
O=C(/C=C/c1ccccc1)NC(=S)NNC(=O)c1cccnc1	4.06%
CC(C)NC(=S)NC(=O)/C=C/c1ccc(F)cc1	-3.22%
